Data from PubChem BioAssay AID651567 (National Center for Advancing Translational Sciences (NCATS), 2012).
Screen size: about 1,200 compounds; about 10 (0.8%) were called active. Not shown: some 4% with an inconclusive outcome. What follows is part of a selection rich in actives, with near analogues and random picks from the rest. Values without a mark were called inactive. The call rests on the fitted dose curve; in most records, active means well fitted inhibition curve with a large enough effect; inconclusive means small, poorly fitted or top-dose-only effect; inactive means no such curve, though single readings can be large or run the other way.

Assay: qHTS Assay to Find Inhibitors of Chronic Active B-Cell Receptor Signaling: Hit Validation in OCI-Ly3 Assay
Conditions: OCI-Ly3 IkB-luciferase reporter, Chroma-Glo luminescence, 4 h; series mostly up to 46.1 µM; activity change, negative = inhibition: at the top concentration
Description: Diffuse large B-cell lymphoma (DLBCL) is the most common category of non-Hodgkin lymphoma, with ~20,000 new cases per year in the United States. DLBCL should be regarded as a collection of different neoplasms. Microarray gene expression analysis has defined two principal types of DLBCL, named for their similarity to normal B cell stages or activation states: a germinal center B-cell (GCB) type, and an activated B-cell (ABC) type. In ABC-DLBCL, a constitutive high-level activity of the NF-kappaB family of transcription factors has been observed (1) and NF-kappaB target genes are more highly expressed in ABC primary tumors than in GCB tumors. Functional studies have shown a constitutive high-level activity of the IkappaB (inhibitor of kappa-B) kinase (IKK) complex. […] Further analysis of DLBCL primary tumors for NF-kappaB target gene expression imply that although CARD11 is required for constitutive IKK activity in all ABC-DLBCL lines, mutations in CARD11 may be the root cause of IKK activation only in lines or tumors with such mutations. In other words, CARD11 mutations may explain NF-kappaB activation in only 10% of ABC-DLBCL cases. […] This process has been termed 'chronic active BCR signaling' (CABS). The goal of this screen is to find small-molecule inhibitors of the CABS pathway found in ABC-DLBCL lines using a cell-based assay that measures IkappaBalpa stability, which has already been extensively validated in the OCI-Ly3 line (PubChem AID:445; REF: 4). […] Hits from the primary screen were tested in this selectivity secondary assay. NIH Molecular Libraries Probe Production Network [MLPCN] NIH Chemical Genomics Center [NCGC] MLPCN Grant: R03 DA031086 PI Name: Dr. R. Eric Davis
Cells were seeded in 1536-well plates at 5000 cells/3ul in IMDM medium containing 0.5% FBS, w/o phenol red, L-glutamine, 25 mM HEPES, 3 mg/ml sodium bicarbonate. After centrifugation for 1 min. at 1000 rpm, 23 nl of compounds or DMSO were delivered to each well using a pin tool. Then 1ul 80ng/ml doxycycline was dispensed into white solid 1536-well plates and the plates were incubated at 37C/5% C02 in a cell incubator for 4 hrs. Then 4 ul Chroma-Glo luminescent substrate mix (Promega) was added to each well. The plate was incubated at R.T. for 10-15 min. The plates were measured on a ViewLux plate reader for green luminescence (540/20 nm filter) and red luminescence (618/8 nm filter). The green and red luminescent signals were corrected for red and green luminescence filter overlap using previously determined filter calibration constants (determined using the procedure outlined in the Promega Technical Manual). The %Activity was determined from the ratio of corrected green/red luminescent values. Green luminescent and ratio %Activity was determined by normalizing to the difference in signal between basal cells (0% Activity) and cells incubated with 10 uM of the proteasome inhibitor MG-132 (100% Activity). Red luminescent %Activity was normalized to the difference between red luminesence in basal cells (0%Activity) and zero luminescence (-100% Activity). Concentration-response curves were fitted to the signals arising from the green luminescence (I-kappa-B-alpha-luciferase fusion; IkB-luc) and the red luminescence (unfused luciferase; luc) as well as the calculated ratio. The concentration-effect curves were then classified based on curve quality (r2), response magnitude and degree of measured activity. Compounds were then categorized based on their concentration-response curves for all three datasets (Ikb-luc, luc and ratio).
On the % scale 0 is the no-effect control and ±100 the full control effect; potency means the concentration at half of the fitted maximal effect.

SMILES | activity change, negative = inhibition [%] | Potency
S=c1nc2ccccc2c2nc(-c3ccccc3)[nH]n12 | 18.3 | 
COc1ccccc1NC(=O)N1CCC(c2nc3cc(C)c(C)cc3[nH]2)CC1 | -3.12 | 
Cc1ccc(OC/C(=N\O)C(C)(C)C)c([N+](=O)[O-])c1 | -0.43 | 
Cn1c(O)c(N=NC(=S)Nc2ccccc2F)c2cc(S(=O)(=O)N3CCOCC3)ccc21 |  | 3.66 µM (active)
Cc1cc2nc(/C=C/c3cccnc3)[nH]c2cc1C | -2.38 | 
Cc1cccc(NC(=O)c2ccc(C(=O)Nc3cccc(C)c3)nc2)c1 | -0.935 | 
CCCN1C(=O)C(=O)c2cc(Cl)ccc21 | -8.1 | 
COc1ccc(OC)c(-c2cc(C(=O)Nc3c(C)nn(Cc4ccccc4)c3C)no2)c1 | -2.57 | 
COc1ccc(/C=C/C(=O)c2cc(F)ccc2OC(=O)c2ccc(OC)c(OC)c2)cc1OC | -5.26 | 
Cc1ccc2c(c1)C(=O)C(=O)N2CCOc1ccccc1 | -2.23 | 
COC(=O)C1C(O)=C(C=Nc2cccc3ccccc23)C(=O)CC1(C)C (stereo not given) | -0.573 | 
Cc1ccc(Nc2nc(-c3c(C)nc4ccccn34)cs2)cc1 | -3.78 | 
CC[C@]12c3[nH]c4cc(CCC(=O)N(C)C)ccc4c3CCN1C(=O)[C@@H](CC(=O)NC(C)(C)C)C[C@@H]2C(=O)N1CCN(C(=O)c2ccco2)CC1 | -2.11 | 
Oc1[nH]c2c(Cl)cc(Cl)cc2c1N=NC(=S)NCC1CCCO1 (stereo not given) | -26.5 | 
CCCCC[C@H](O)/C=C/[C@@H]1[C@@H](CCCCCCC(=O)O)[C@@H](O)C[C@H]1O | -1.13 | 
ClCc1nc2ccccc2c2ccccc12 |  | 13 µM (active)
O=C1OCC2=C1C(c1ccc(F)cc1)c1cc3c(cc1N2)OCO3 (stereo not given) | -4.57 | 
COC(=O)C1C(O)=C(C=Nc2ccccc2)C(=O)CC1(C)C (stereo not given) | 0.611 | 
CCOc1c(Br)cc(CNc2ccc3c(c2)OCCO3)cc1OC | -4.18 | 
Cc1ccc(O)c(N=Nc2nccs2)c1 |  | 16.4 µM (active)
Oc1ccccc1/C=N/Nc1ccnc(SCc2ccccc2)n1 | 0.375 | 
COc1cc(OC)cc(C(=O)NCC(=O)N2CC=C(c3ccccc3)CC2)c1 | -2.46 | 
CC[C@]12c3[nH]c4cc(CCC(=O)N(C)C)ccc4c3CCN1C(=O)[C@@H](CC(=O)NCC13CC4CC(CC(C4)C1)C3)C[C@@H]2C(=O)N1CCN(C(=O)c2ccco2)CC1 | -3.16 | 
NC(=S)N/N=C1\CC(c2ccc3c(c2)OCCCO3)Oc2ccc(F)cc21 (stereo not given) | -4.5 | 
COCCN(Cc1cc2cc(C)cc(C)c2nc1Cl)C(=O)Nc1ccccc1 | -1.1 | 
COc1ccc2[nH]c3c(c2c1)CCN1C(=O)C(CC(=O)NCC24CC5CC(CC(C5)C2)C4)C[C@H](C(=O)N2CCCCC2)[C@@]31C (stereo not given in full) | -2.31 | 
CCc1nc2ccccc2c(C(=O)OCc2nc3ccccc3c(=O)[nH]2)c1C | -2.85 | 
CCOC(=O)C1=C(O)c2ccccc2C(=O)/C1=C\c1ccc(CC)cc1 | -7.74 | 

SMILES | activity change, negative = inhibition [%] | Potency
Cc1[nH]n(C(N)=S)c(=O)c1N=Nc1cccc(Cl)c1 |  | 20.6 µM (active)
Cc1ccc(NC(=S)N/N=C/c2c(Cl)cccc2Cl)c(C)c1 | -4.26 | 
Cc1nc(NC(=S)Nc2ccccc2)sc1C | 31.6 | 
CC(C)N1C(=O)/C(=C\c2nc3ccccc3c(=O)[nH]2)c2ccccc21 | -26.8 | 
CCOC(=O)c1c(C)sc2c1N(C(C)=O)c1cc(Cl)ccc1S2 | -1.47 | 
CCCCC[C@H](O)/C=C/C1=C(CCCCCCC(=O)O)C(=O)CC1 | -0.832 | 
COc1ccc(/C=C/C(=O)c2cc(Br)ccc2OC(=O)c2ccco2)cc1OC | -26.8 | 
Cc1ccc2nc(SCC(=O)Nc3cc(C(F)(F)F)ccc3N3CCOCC3)[nH]c2c1 | -7.54 | 
CCN(CC)S(=O)(=O)c1ccc2c(c1)c(=O)c(C(=O)NCCc1ccc(OC)c(OC)c1)cn2C | -0.826 | 
COc1ccc(OC)c(C2C3=C(COC3=O)Nc3cc4c(cc32)OCO4)c1 (stereo not given) | -1.69 | 
COc1cccc(C2NC(=S)NC(C)=C2C(=O)c2ccccc2)c1OC (stereo not given) | -1.95 | 
Cc1nnc2sc(-c3csc4c3CCCC4)nn12 | -0.641 | 
Cc1ccc(NC(=O)c2ccco2)c([N+](=O)[O-])c1 | 0.0255 | 
COc1ccc(Nc2nc(-c3c(C)nc4ncccn34)cs2)cc1 | -6.49 | 
CCOc1cc(/C=C2\CN(C)C/C(=C\c3ccc(O)c(OCC)c3)C2=O)ccc1O | -16.9 | 
Cc1cccc(Cn2cc(/C=C/[N+](=O)[O-])c3ccccc32)c1 | -2.08 | 
CC1=CC(C)(C)N(S(=O)(=O)c2ccc(C)cc2)c2ccccc21 | -3.65 | 
Cc1c(C(=O)OCC(C)C)[nH]c2c1C(=O)CC(c1cccs1)C2 (stereo not given) | -0.184 | 
COc1ccc(/C=N/Nc2nccnc2Cl)c(OC)c1 | -14.9 | 
Clc1cncc(Cl)c1N/N=C/c1ccncc1 | -4.45 | 
COc1ccc(C)cc1Nc1cc(C)nc2ncnn12 | -1.77 | 
O=C(COc1ccc(C(=O)c2ccc(F)cc2)cc1)NCc1ccc(F)cc1 | -2.37 | 
Cc1cccc(NS(=O)(=O)c2ccc(-c3cnc(C4CC4)o3)cc2)c1C | -14.9 | 
COc1ccc(C=C2c3ccccc3C(=O)c3ccccc32)c(OC)c1 | -2.64 | 
NC(=S)N=Nc1c(O)n(CCCl)c2ccccc12 | -0.383 | 
CCCc1oc2ccc(NS(=O)(=O)c3ccc(OC)cc3)cc2c1C(=O)OCC | -4.35 | 
Cc1cc(C)c(C#N)c(SCc2c(F)cccc2[N+](=O)[O-])n1 | -2.3 | 
